Results as given in PubChem BioAssay AID1529 (NMMLSC, 2009).
Among all 290,000 compounds or so, about 4,200 (1.4%) were called active.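 Rule for the calls: active = binding response more than 3 SD above or below the average of its plate-row segment, actives on both sides; inconclusive = wells at one plate position flagged as instrument error; inactive = the rest.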 The full list was thinned out, with actives kept by preference.

What follows are molecules tested against Mitogen-activated protein kinase kinase kinase 3 (Homo sapiens) (UniProt Q99759) (assay: compounds raising or lowering MEK5 association with MEKK3 PB1 – biochemical, wildtype MEKK3, multiplex bead flow cytometry, Alexa488-MEK5, primary screen (AID 1529;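 note: Alexa488 bead fluorescence after subtracting the streptavidin-only scavenger bead signal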)). Settings: bead-based flow cytometry, Alexa488-MEK5 binding to MEKK3; at 10 µM; actives lie on both sides; 0 = blocked by unlabeled MEK5, 100 = vehicle.
Mitogen-activated protein kinase kinase kinase 3 (Homo sapiens), sequence (Q99759 whole entry, looked up): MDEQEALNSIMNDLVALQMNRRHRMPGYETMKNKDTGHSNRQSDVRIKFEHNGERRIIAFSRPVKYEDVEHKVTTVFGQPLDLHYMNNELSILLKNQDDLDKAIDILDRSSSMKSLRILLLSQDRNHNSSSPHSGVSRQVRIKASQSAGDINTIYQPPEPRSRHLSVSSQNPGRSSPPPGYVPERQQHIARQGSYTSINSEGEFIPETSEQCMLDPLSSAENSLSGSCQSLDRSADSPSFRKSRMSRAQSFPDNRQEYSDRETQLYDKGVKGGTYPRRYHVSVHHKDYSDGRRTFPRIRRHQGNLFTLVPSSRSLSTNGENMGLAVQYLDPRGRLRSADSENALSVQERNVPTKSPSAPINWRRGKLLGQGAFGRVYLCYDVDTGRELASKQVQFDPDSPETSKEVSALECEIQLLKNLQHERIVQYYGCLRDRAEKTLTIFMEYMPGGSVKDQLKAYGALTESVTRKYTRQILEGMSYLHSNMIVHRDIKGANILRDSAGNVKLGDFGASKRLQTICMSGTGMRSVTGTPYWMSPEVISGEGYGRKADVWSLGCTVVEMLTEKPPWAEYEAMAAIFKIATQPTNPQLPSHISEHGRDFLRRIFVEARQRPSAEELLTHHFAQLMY

Binding response (% of control), inactive:
Cc1noc(C)c1S(=O)(=O)Nc1ccc(C(=O)O)cc1 98%
Cc1cc(=O)oc2c3c(cc(OCC(=O)N[C@H](C(=O)O)c4ccccc4)c12)OC(C)(C)CC3 97%
O=C(Cn1cc(/C=N/NC(=O)c2cccc(C(F)(F)F)c2)c2ccccc21)Nc1ccc(F)cc1 103%
Cc1cc(C)cc(N(CC(=O)N2CC=C(c3ccccc3)CC2)S(=O)(=O)c2c(C)noc2C)c1 112%
Cc1ccc(N2CCN(C3=NC(=O)/C(=C\c4cccs4)S3)CC2)cc1 98%
O=c1c2ccccc2c(-c2ccc(Br)cc2)nn1Cc1ccccc1 109%
Cc1cccc(NC(=O)Nc2ccc(OCc3ccccc3)cc2)n1 99%
COc1cccc(NC(=O)[C@H](Cc2c[nH]c3ccccc23)NC(=O)[C@@H]2Cc3ccccc3CN2)c1 101%
Cc1ccc(OCC(=O)Nc2ccc3oc(=O)ccc3c2)cc1C 102%
Cc1[nH][nH]c(=O)c1C(c1ccc(-c2ccc(Cl)cc2)o1)c1c(C)[nH][nH]c1=O 95%
COC(=O)c1ccc(NC(=O)CSc2nnc(CNc3ccc(OC)cc3)n2C)cc1 106%
CC(C)[C@H](NC(=O)N1CCn2c1nc1ccccc12)C(=O)NCCc1ccccc1 100%
CCOC(=O)C1Nc2ccc(C(F)(F)F)cc2C2C=CCC12 (stereo unspecified) 99%
CC1(C)CC[C@]2(C(=O)O)CC[C@]3(C)C(=CCC4[C@@]5(C)CC[C@H](O)C(C)(C)C5[C@H](O)C[C@]43C)[C@@H]2C1 (stereo partly specified) 101%
C/C=C/c1ccc(OCCOc2ccc(C=O)cc2OC)c(OC)c1 100%
Fc1ccccc1COc1cccc2cccnc12 105%
Cc1nc2nc[nH]n2c(=O)c1C/C=C/c1ccccc1 84%
O=C(O)C1=NN(c2c(F)c(F)cc(F)c2F)C(=O)CC1 95%
O=C(CNC(=O)C(c1ccccc1)c1ccccc1)N/N=C\c1ccc2c(c1)OCO2 104%
O=S(=O)(Nc1ccccc1Br)c1cccs1 100%
O=C(NCC1CC1)c1onc(CSc2ccccc2)c1C(=O)NCC1CC1 97%
O=C(O)c1ccc(NC(=O)c2ccc(COc3ccc(Cl)cc3)o2)cc1 103%
Cc1ccc(-c2nnc(CN3CCN(C)CC3)o2)cc1 112%
COc1ccc(C(C(=O)NC(C)(C)C)N(Cc2ccc(F)cc2)C(=O)CCC(=O)Nc2cc(C)on2)cc1 (stereo unspecified) 100%
O=C(N/N=C/c1cccc([N+](=O)[O-])c1)c1ccncc1 107%
COc1ccc(Cl)cc1-n1c(C)cc(C(=O)OCC(=O)N2CC(=O)Nc3ccccc32)c1C 105%
CNC(C)C#Cc1ccc2sc3cc(OC)c(OC)cc3c(=O)c2c1 (stereo unspecified) 110%
O=C(CN1C(=O)CSC1=O)N1CCCC(Nc2ccc(F)cc2)C1 (stereo unspecified) 102%
CCCc1ccc(OCCNC(=O)c2ccco2)cc1 101%
CC(=O)Nc1ccc(NC(=O)COc2ccc(-c3ccccc3)cc2)cc1 99%
CCOC(=O)c1cc2occc2n1CC(=O)NC1CCC(C)CC1 (stereo unspecified) 104%
CC(C)CNC(=O)C(=O)NCc1ccccc1 96%
COC(=O)c1c(NC(=O)c2ccccc2F)sc2c1C(C(=O)OC)CC2 (stereo unspecified) 98%
CCN1/C(=C/c2ccc3ccc(C)cc3[n+]2CC)Sc2ccccc21 95%
CCc1ccc(-c2cc(C)no2)cc1S(=O)(=O)NCCc1ccc(S(N)(=O)=O)cc1 104%
COc1ccc(C(=O)NCc2nnc(SCCOc3ccccc3)n2C)cc1 102%
O=C(Nc1ccc(Cl)cc1)Nc1ccc(C(=O)N2CCOCC2)cc1 103%
COc1cccc(N2CCN(c3ccc4nnc(CCC(=O)N5CCN(C)CC5)n4n3)CC2)c1 100%
COc1ccc2nc(Nc3nc(-c4ccncc4)cs3)sc2c1 104%
CN(C)c1ccc(NC(=O)CN2C3CCCC2CC(NC(=O)c2ccccc2)C3)cc1 (stereo unspecified) 104%
CCC(C)[C@H](NC(=O)N1c2ccccc2NC(=O)[C@@H]1C(C)C)C(=O)N[C@@H](Cc1ccccc1)C(=O)O (stereo partly specified) 101%
Cn1c(=O)c2sccc2n(Cc2ccc(Br)cc2)c1=O 101%
Cc1ccc(S(=O)(=O)N2CCC3(CC2)OCCO3)c(C)c1 101%
Cc1ccc(Cn2c(C)c3cnn(CC(=O)NCc4ccccn4)c(=O)c3c2C)cc1 100%
Cc1ccc(-c2noc(CSc3nnc(-c4ccncc4)n3-c3ccc(F)cc3)n2)cc1 106%
COc1cc(C2C(C(=O)Nc3ccc(F)cc3)=C(C)Nc3nc(CCCO)nn32)cc(OC)c1OC (stereo unspecified) 104%
O=C(COC(=O)c1ccccc1)Nc1cccc(S(=O)(=O)N2CCOCC2)c1 104%
Brc1ccccc1C1N=C(c2ccccc2)NO1 (stereo unspecified) 103%
Cc1nnc(NC(=O)C(c2ccccc2)c2ccccc2)s1 98%
Cc1ccc2c(c1)N(C(=O)CCC(=O)NCc1cccnc1)CCO2 100%
C=CCn1c(C2CC(=O)N(c3ccc(C)cc3)C2)nc2ccccc21 (stereo unspecified) 96%
COc1cccc(NC(=O)COc2cc(C)cc3oc(=O)cc(C)c23)c1 103%
COc1cccc(NC(=O)CN(C)C(=O)Cc2ccc(Cl)cc2Cl)c1 106%
c1ccc(CCc2nc(-c3ccncc3)no2)cc1 105%
COCCNc1ccc(-c2n[nH]c(=O)c3ccccc23)cc1[N+](=O)[O-] 103%
O=c1c2c(-c3ccccc3)ccnc2[nH]n1-c1ccccc1 109%
CCOC(=O)CC1C(=O)NCCN1c1nc2c(C)cccn2c(=O)c1/C=C1\SC(=S)N(C(C)CC)C1=O (stereo unspecified) 93%
CC(=O)Nc1ccc(S(=O)(=O)N2CCC(C(=O)NC3CC3)CC2)cc1 104%
CC(=O)Nc1ccc(-c2csc(NC(=O)Nc3ccccc3)n2)cc1 101%
CCNc1ccc(C(=O)OCC(=O)N2c3ccccc3NC(=O)C2(C)C)cc1[N+](=O)[O-] 99%
O=C(CN(C(=O)c1csnn1)c1ccc(Br)cc1)NC1CCCC1 101%
Cc1c(C)n(Cc2ccc(Cl)cc2)c2ccc(C(=O)NCCCN3CCOCC3)cc12 106%
COc1ccc(-c2[nH]ncc2CN(C)Cc2cccnc2)c(F)c1 108%
COc1ccc(CNc2nc3c(c(=O)[nH]c(=O)n3C)n2Cc2ccccc2)cc1 104%
Cc1ccc(NC(=O)C2CCN(S(=O)(=O)c3ccc4c(c3)NC(=O)CO4)CC2)cc1C 106%
C/C(=N\Nc1ncc(Cl)cc1Cl)c1ccc(S(=O)(=O)NCc2ccco2)cc1 108%
COc1cc([N+](=O)[O-])ccc1NC(=O)CN1CCCC1 104%
CCCC[C@@H]1CN=C(N)N1CCc1cccc(F)c1 106%
COCCNC(=O)CCCn1c(=O)c2ccccc2n(Cc2cccc([N+](=O)[O-])c2)c1=O 101%
COC(=O)C1=C[C@@H](C(=O)OC)[C@@H]2C3=C(C(=O)[C@]2(C)NC(=O)c2ccccc2)[C@H](C)n2c(=O)n(C)c(=O)n2[C@@H]3C1 108%
CN1CCC(CN)(N2CCN(c3ccccc3)CC2)CC1 106%
CN1CCN(CCNC(=O)Nc2ccccc2[N+](=O)[O-])CC1 104%
CC1(C)C=Cc2c(ccc3c2OC[C@@H](c2ccc(O)cc2O)C3)O1 108%
CCOC(=O)/C=c1\s/c(=C\c2ccc(C#N)cc2)c(=O)n1CC(=O)Nc1cccc(C)c1C 102%
CCN1C(=O)N[C@@H](CCc2ccccc2)C(C(=O)OC)=C1C 101%
CCCn1c(=N)n(CC(=O)c2ccc(Cl)c(Cl)c2)c2ccccc21 109%
COCCc1nn2c(=O)cc(COC(=O)c3cc(OC)c(OC)c(OC)c3)nc2s1 95%
CCOC(=O)/C(C#N)=C/c1ccc(N2CCCCC2)cc1 99%
COc1ccc(CNC(=O)c2nnn(CC(=O)Nc3cc(C)cc(C)c3)c2N)cc1 100%
CC1(C(=O)O)CCC(C(=O)Nc2ccc(Cl)c(Cl)c2)C1(C)C (stereo unspecified) 103%

Binding response (% of control), active:
O=C(COC(=O)CNC(=O)c1ccco1)Nc1ccc(F)cc1 65% [inhibitor]
O=C1C=CC(=O)N1c1ccc(N2CCCCC2)cc1 49% [inhibitor]
COc1ccc(N2CCN(Cc3nnc(-c4ccccc4)o3)CC2)cc1 139%
O=c1[nH]c(=S)[nH]c2[nH]c(=S)[nH]c12 48% [inhibitor]
COc1cc(C)nc(N2CCCC(C(=O)NCC(C)C)C2)n1 (stereo unspecified) 130%
CSCC[C@H](NC(=O)CCCn1nnc2ccccc2c1=O)C(=O)O 137%
COc1ccc(CC(=O)N2N=C(C)CC2(O)C(F)(F)F)cc1 (stereo unspecified) 129%
COc1ccc(Cl)cc1NC(=O)CCS(=O)(=O)c1ccc(Br)cc1 80% [inhibitor]
C=CCN(CC=C)S(=O)(=O)c1ccc(C(=O)Nc2sc3c(c2C(N)=O)CCCCC3)cc1 66% [inhibitor]
CC1(C)OC(=O)N2CCc3ccccc3C21C (stereo unspecified) 129%
CC(C)(C)NC(=O)Cn1cnc([N+](=O)[O-])n1 1% [inhibitor]
COc1cccc(OCC(=O)NNC(=O)c2cnccn2)c1 2% [inhibitor]
C/C(CC(=O)NC(C)(C)C)=N\NC(=O)c1ccco1 140%
O=C(CCCO)N/N=C/c1cc(Br)ccc1O 129%
O=c1cc(N2CCCCC2)c(-c2ccccc2)nn1Cc1cccc(F)c1 157%
COc1cc(CC(=O)N/N=C/c2ccccc2)c([N+](=O)[O-])cc1OC 134%
